TbPYK inhibitor: qHTS of Trypanosoma Brucei Inhibitors | pyruvate kinase (Trypanosoma brucei), Q57TT1 | 410,000 compounds, 0.12% hits | TbPYK enzyme, Kinase-Glo Plus ATP luminescence, 45 min | AID 624173, 2012 | Potency, µM (highest dose often 76.8 µM), for the others: at the top dose activity, negative = inhibition, most hits filed as inhibitors; further: potency means the concentration at half of the fitted maximal effect; on the % scale 0 is the no-effect control and ±100 the full control effect; nearly all actives have a fitted effect of over 50% in size
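Readout: single end-point luminescence (Kinase-Glo Plus, 10 min). Reaction conditions were TbPYK/substrate plus 130 uM ADP, 45 min at RT, pH 7.2 TEA buffer. No-enzyme wells served as controls, and data were normalized before concentration-response fitting.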
FBPA Giardia inh: qHTS Assay for Inhibitors of Fructose-1,6-bisphosphate Aldolase from Giardia Lamblia | AID 2451, 2010 | purified Giardia FBPA | 290,000 compounds, 0.71% hits | A8B2U2 | Potency, µM (series often up to 59.6 µM), inactives show top-dose activity, negative = inhibition, most hits filed as inhibitors; further: potency means the concentration at half of the fitted maximal effect; on the % scale 0 is the no-effect control and ±100 the full control effect; nearly all actives have a fitted effect of over 55% in size
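Giardia FBPA (40 nM reagent) was preincubated 10 min at RT with compound (up to 57.5 uM final), then substrate plus GAPDH/TPI/NAD/arsenate coupling system with diaphorase/resazurin was added; resorufin fluorescence (525/598 nm) was read after 20 min.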
CHX counter: Cycloheximide Counterscreen for Small Molecule Inhibitors of Shiga Toxin; cell reporter, cycloheximide protein synthesis inhibition counterscreen; max response, %; 300,000 compounds, 12% hits; in the data active means max response mostly above about 13%, no sharp cut-off; inactive means mostly below about 14%; further: read at 38.3 µM for the half of the compounds with a filed dose; 0% is about no effect
RE007 growth inh: qHTS Assay for Inhibitors of the HIV-1 protein Vpr | S. pombe RE007 Vpr strain, BacTiter-Glo ATP luminescence, 24 h | Potency, µM (top dose mostly 92.2 µM), for inactives: at the top dose activity change, negative = less growth, actives largely listed as inhibitors | 360,000 compounds, 0.21% hits | AID 651644, 2012; active means well fitted falling curve with a large enough effect; inconclusive means small, poorly fitted or top-dose-only effect; inactive means no such curve, though single readings can be large or run the other way; further: potency means the concentration at half of the fitted maximal effect; on the % scale 0 is the no-effect control and ±100 the full control effect; nearly all actives have a fitted effect of over 50% in size
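Fission yeast RE007 carrying one integrated HIV-1 vpr copy, seeded at OD 0.01 in PMG+AL medium with 23 nL pinned compound. Grown 24 h at 30 degrees; viability read by BacTiter-Glo luminescence after 5 min.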
Shiga toxin inh: A qHTS for Small Molecule Inhibitors of Shiga Toxin; inhibition, % at 38.7 µM; 290,000 compounds, 9.2% hits; Vero cells, Shiga toxin protein synthesis inhibition reporter; in the data active means inhibition mostly above about 28%, no sharp cut-off; inactive means mostly below about 43%; further: 0% is about no effect
LmPK inhibitor: qHTS Assay for Inhibitors of Leishmania Mexicana Pyruvate Kinase (LmPK); Q27686; purified LmPK, Kinase-Glo ATP luminescence, 1 h; Potency, µM (doses to about 57.5 µM), for inactives: at the top dose activity change, negative = inhibition, hits mostly inhibitors; 290,000 compounds, 0.37% hits; further: potency means the concentration at half of the fitted maximal effect; on the % scale 0 is the no-effect control and ±100 the full control effect
Target sequence (Q27686 whole entry, looked up): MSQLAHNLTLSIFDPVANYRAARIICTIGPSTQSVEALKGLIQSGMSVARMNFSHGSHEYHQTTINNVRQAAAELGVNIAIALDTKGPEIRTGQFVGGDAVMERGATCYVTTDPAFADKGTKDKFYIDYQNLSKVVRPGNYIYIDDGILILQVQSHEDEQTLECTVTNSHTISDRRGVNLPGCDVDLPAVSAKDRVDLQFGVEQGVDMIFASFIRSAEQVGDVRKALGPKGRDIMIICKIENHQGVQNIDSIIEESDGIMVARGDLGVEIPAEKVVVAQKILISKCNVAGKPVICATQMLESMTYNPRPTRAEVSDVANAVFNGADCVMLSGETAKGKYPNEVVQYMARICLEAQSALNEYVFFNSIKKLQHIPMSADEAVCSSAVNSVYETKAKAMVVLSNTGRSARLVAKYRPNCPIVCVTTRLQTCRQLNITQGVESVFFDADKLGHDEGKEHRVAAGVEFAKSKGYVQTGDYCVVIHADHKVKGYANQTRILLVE
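Purified LmPK (0.1 nM) converted ADP (0.1 mM) to ATP with PEP (0.5 mM) in imidazole buffer pH 7.2 with KCl and MgCl2, 1 h at room temperature. ATP was read by Kinase-Glo luminescence; data normalized to uninhibited and no-enzyme controls.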
The depositor's hits bear a star; [ ] = another dose, or the depositor's remark. Only a selection was taken, and hits are over-represented in it overall. Unless noted, the call rests on the fitted dose curve; in most records, active means well fitted curve in the direction sought with a large enough effect; inconclusive means small, poorly fitted or top-dose-only effect, or another doubt; inactive means no such curve, though single readings can be large; an effect the other way counts as inactive or inconclusive.

For COc1ccc(NC(=O)COC(=O)CN2C(=O)c3ccccc3C2=O)cc1 the results were TbPYK inhibitor -3.1% and RE007 growth inh 20.2%.
Screening CCOc1ccc(NC(=O)c2ccco2)cc1 returned TbPYK inhibitor 5.6%, FBPA Giardia inh -0.4%, CHX counter 29.8*, RE007 growth inh -10.1%, Shiga toxin inh 47.2* and LmPK inhibitor -29.4%.
`Cc1ccc2nc(NCc3ccccc3)c(C=NCc3cccnc3)c(=O)n2c1` gave TbPYK inhibitor -12.8%, FBPA Giardia inh 5.0%, CHX counter 14.2*, RE007 growth inh -11.7%, Shiga toxin inh 30.3* and LmPK inhibitor 0.3%.
Screening O=c1ccc(-c2ccccc2)nn1Cc1ccccc1 returned TbPYK inhibitor -1.2% and RE007 growth inh 7.1%.
`CC(=O)Nc1ccccc1OCc1cc(=O)n2c(C)csc2n1` gave TbPYK inhibitor 2.3%.
`Brc1ccccc1OCCOCCOc1cccc2cccnc12` gave TbPYK inhibitor 8.0%, FBPA Giardia inh -6.2%, CHX counter 1.8, RE007 growth inh -16.6%, Shiga toxin inh 23.7 and LmPK inhibitor -1.9%.
`CCc1ccccc1NC(=O)Nc1c[nH]c(=O)[nH]c1=O` gave TbPYK inhibitor 4.1%.
Screening O=C(NC(=O)c1c(F)cccc1F)Nc1ccccc1SC(F)F returned TbPYK inhibitor 0.0%, FBPA Giardia inh -4.3%, CHX counter 11.0*, RE007 growth inh -0.2%, Shiga toxin inh 27.6 and LmPK inhibitor -2.1%.
`CCN(CC(=O)Nc1ccccc1OC)C(=O)c1ccc(NS(=O)(=O)c2ccc(C(C)=O)cc2)cc1` gave TbPYK inhibitor 2.0%, CHX counter -1.2, RE007 growth inh -13.2%, Shiga toxin inh 1.4 and LmPK inhibitor -2.2%.
Cc1cc([N+](=O)[O-])nn1CC(=O)N/N=C/c1ccccc1F was read as TbPYK inhibitor 2.7%, FBPA Giardia inh -1.7%, CHX counter -1.4, RE007 growth inh 9.4%, Shiga toxin inh 11.1 and LmPK inhibitor 1.8%.
C#CCSc1nc(-c2cccs2)ccc1C#N was read as TbPYK inhibitor -1.0%, FBPA Giardia inh 1.9%, CHX counter 0.2, RE007 growth inh 12.8%, Shiga toxin inh -0.7 and LmPK inhibitor 0.5%.
`CCCCCOC(=O)Nc1nnc(CCC)s1` gave TbPYK inhibitor 2.5%, FBPA Giardia inh 14.9%, CHX counter 28.2*, RE007 growth inh 4.9%, Shiga toxin inh 41.2 and LmPK inhibitor 6.7%.
COc1ccc(Cl)cc1-c1nc(-c2ccc(NC(=O)c3ccncc3)cc2)no1 was read as TbPYK inhibitor 2.3% and RE007 growth inh -10.5%.
`O=C(O)C1Cc2ccccc2CN1C(=O)CCl` (configuration not stated) gave TbPYK inhibitor -0.1%, FBPA Giardia inh inconclusive, CHX counter -4.1, RE007 growth inh -3.4%, Shiga toxin inh 21.5 and LmPK inhibitor 2.7%.
For C[C@H](NC(=O)[C@@H]1Cc2ccccc2CN1)C(=O)Nc1ccc2c(c1)OCCO2 the results were TbPYK inhibitor 1.8%, CHX counter 36.2*, RE007 growth inh 10.3%, Shiga toxin inh 51.0* and LmPK inhibitor 6.8%.
`N#CCc1ccc(C(=O)c2ccccc2)s1` gave TbPYK inhibitor 0.3%, FBPA Giardia inh -1.3%, CHX counter 18.3*, RE007 growth inh -13.1%, Shiga toxin inh 44.2 and LmPK inhibitor 1.7%.
`CC(=O)c1cc(C#N)c(SCc2ccccn2)nc1C` gave TbPYK inhibitor 2.8%, FBPA Giardia inh -1.2%, CHX counter 46.7*, RE007 growth inh 0.2%, Shiga toxin inh 68.3* and LmPK inhibitor 0.6%.
`O=C1C(Cc2cccc([N+](=O)[O-])c2)SC(=Nc2ccccc2)N1c1ccccc1` (configuration not stated) gave TbPYK inhibitor 12.2%, FBPA Giardia inh -6.7%, CHX counter -1.1, Shiga toxin inh -12.4 and LmPK inhibitor -3.6%.
For CCN1C/C(=C/c2sccc2C)c2nc3ccccc3c(C(=O)O)c2C1 the results were TbPYK inhibitor -8.4%, FBPA Giardia inh 5.1%, CHX counter 11.0, RE007 growth inh -3.7%, Shiga toxin inh -11.2 and LmPK inhibitor -0.2%.
`Cc1ccc(NC(=O)N2CCCC(c3nc(-c4ccc(F)cc4)no3)C2)cc1` (configuration not stated) gave TbPYK inhibitor -7.2%, FBPA Giardia inh -3.2%, CHX counter 15.1, RE007 growth inh 5.0%, Shiga toxin inh 59.9* and LmPK inhibitor 0.6%.
For CCOC(=O)Cn1ncc(-c2ccccc2)c1N the results were TbPYK inhibitor -3.2%, FBPA Giardia inh 2.0%, CHX counter 28.6*, RE007 growth inh -0.3%, Shiga toxin inh 68.2* and LmPK inhibitor -2.0%.
Screening Cc1cc(-c2ccccc2)nc(N/N=C/c2ccc([N+](=O)[O-])cc2)n1 returned TbPYK inhibitor -9.2%, FBPA Giardia inh -1.1%, CHX counter -2.0, RE007 growth inh -23.8%, Shiga toxin inh -4.9 and LmPK inhibitor 1.5%.
`Cc1cc(Cl)ccc1NC(=S)NCCC(c1ccccc1)c1ccccc1` gave TbPYK inhibitor -4.8%, FBPA Giardia inh 1.4%, CHX counter 11.3*, RE007 growth inh -8.3%, Shiga toxin inh -5.1 and LmPK inhibitor 1.8%.
`O=C(COc1ccc(Cl)cc1)NCC(c1ccco1)S(=O)(=O)c1ccc(Cl)cc1` (configuration not stated) gave TbPYK inhibitor -17.9%.
For O=C(COc1cccnc1[N+](=O)[O-])Nc1ccc2c(c1)CCC2 the results were TbPYK inhibitor -3.3%, FBPA Giardia inh 4.1%, CHX counter 20.0*, RE007 growth inh 14.1%, Shiga toxin inh 11.0 and LmPK inhibitor 12.1%.
`COc1cc(OC)c(NC(=O)c2c(C)oc3nc(C)nc(N4CCOCC4)c23)cc1Cl` gave TbPYK inhibitor -8.0%.
Screening O=C(NN=C1CCCC1)c1cccc(Br)c1 returned TbPYK inhibitor 0.4%, FBPA Giardia inh -4.9%, CHX counter 25.8*, RE007 growth inh -6.1%, Shiga toxin inh 86.6* and LmPK inhibitor 1.0%.
`CCn1cc([N+](=O)[O-])c(C(=O)Nc2ccn(C34CC5CC(CC(C5)C3)C4)n2)n1` gave TbPYK inhibitor -6.1%, FBPA Giardia inh -1.4%, CHX counter -2.4, RE007 growth inh 33.0%, Shiga toxin inh -1.2 and LmPK inhibitor 1.3%.
Screening Clc1cc2nc(-c3cccnc3Cl)[nH]c2cc1Cl returned TbPYK inhibitor -1.9%, FBPA Giardia inh -11.8%, CHX counter 29.4*, RE007 growth inh 12.9%, Shiga toxin inh 105.4* and LmPK inhibitor -1.4%.
CCC(Sc1nncn1C)C(=O)Nc1nnc(-c2ccccc2Cl)s1 (configuration not stated) was read as TbPYK inhibitor -0.8%, FBPA Giardia inh -4.1%, CHX counter 17.4*, RE007 growth inh -3.3%, Shiga toxin inh 27.1 and LmPK inhibitor 2.2%.
Screening COCCn1cnc2c1-c1ccc(OC)c(c1)OC/C=C\COc1cccc-2c1 returned FBPA Giardia inh -6.8%, CHX counter 16.2 and Shiga toxin inh -6.0.
`N/C(Cc1cccs1)=N\OC(=O)COc1ccc(Br)cc1Cl` gave TbPYK inhibitor -2.1%, FBPA Giardia inh 7.6%, CHX counter 32.8*, RE007 growth inh 1.6%, Shiga toxin inh 139.9* and LmPK inhibitor 0.4%.

From PubChem BioAssay
